Test system: PPARg homodimer (NR concentration 180 nM)
Assay: PBM binding z-score (relative to random genomic background probes); higher = stronger binding; sequences stand for … in GC…GCGATTGACAGCGTAGAATGAAGG
Summary of the method: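 Scanned fluorescence from custom Agilent 4×180K protein-binding microarrays was regression-normalized. Binding z-scores use random background probes as reference. Ligand-free nuclear receptor dimers were incubated on the arrays for 1 h and detected with antibodies against each partner (one per run).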

Sequence	PBM binding z-score
TCGACTAGGTTACGGGGGCATTCAGGGATGAAGA	2.41
CTATGTAGGTTAAGGGGGACATTCAGTTTGAAAG	2.11
CCGAGTAGGTTAGGAGGGGGCATTCAGTGCGAAT	2.59
CTGTGTAGGTTAAGGGGGTCATTCAGTTTGAAAG	3.62
CTATGTAGGTTAAGGGGGTCACTCAGTTTGAAAG	6
TCGAGTAGGTTAAGGGGGCATTCAGGGATGAAGA	2.85
TCGAGTTGGTTACGGGGGCATTCAGGGATGAAGA	1.79
TCGAGTAGTTTACGGGGGCATTCAGGGATGAAGA	0.685
TCGAGTAGGTTACGGGGGCATGCAGGGATGAAGA	1.59
CCGAGTAGGGTACGAGGGGGCATTCAGTGCGAAT	0.861
CCGAGTAGGTTACGAGGGGGAATTCAGTGCGAAT	0.811
CCGAGTAGGTTACAAGGGGGCATTCAGTGCGAAT	1.99
CTATGTAGGTTAAGGGGATCATTCAGTTTGAAAG	1.89
TCGAGTAGGTTACGGGCGCATTCAGGGATGAAGA	0.541
TCGAGTAGGTTACGGGGGCATTTAGGGATGAAGA	1.44
CTATGTAGGTTTAGGGGGTCATTCAGTTTGAAAG	3.1
TCGAGTAGGTTACGGGGGCATTCCGGGATGAAGA	1.57
TCGAGTAGGTTACCGGGGCATTCAGGGATGAAGA	0.533
TCGAGTAGGTGACGGGGGCATTCAGGGATGAAGA	2.07
CCGAGTAGGTTACGAGGTGGCATTCAGTGCGAAT	0.24

Sequence	PBM binding z-score
CTATGTAGGGTAAGGGGGTCATTCAGTTTGAAAG	4.11
CTATGTAGGTTCAGGGGGTCATTCAGTTTGAAAG	3.3
CCGAGTAGTTTACGAGGGGGCATTCAGTGCGAAT	0.86
CCGAGTAGGTTACGAGGGTGCATTCAGTGCGAAT	0.357
TCGAGTAGGTTACGGGGGCATTCAAGGATGAAGA	1.38
CTATGTACGTTAAGGGGGTCATTCAGTTTGAAAG	3.11
TCGAGTAGGTTACGGGGGCTTTCAGGGATGAAGA	0.803
CCGAGTAGGTTACGAGGGGGCATTCTGTGCGAAT	2.19
TCGCGTAGGTTACGGGGGCATTCAGGGATGAAGA	1.25
TCGAGTAGGTTACGGGGGCATTCATGGATGAAGA	1.86
CTATGTAGGTTAAGGGGGTCATTCACTTTGAAAG	3.47
CCGAGTATGTTACGAGGGGGCATTCAGTGCGAAT	1.3
CTATGTAGGTTAAGGGCGTCATTCAGTTTGAAAG	1.62
CCGAGTAGGTTACGAGGGGGCAGTCAGTGCGAAT	2.79
CTATGTCGGTTAAGGGGGTCATTCAGTTTGAAAG	6.84
TCGAGTAGGTTAGGGGGGCATTCAGGGATGAAGA	2.84
CTTTGTAGGTTAAGGGGGTCATTCAGTTTGAAAG	3.76
TCGAGTAGGTTACGAGGGCATTCAGGGATGAAGA	0.36
TCGAGTAGGTTACGGAGGCATTCAGGGATGAAGA	0.325
